14-3-3 Bad PPI – disrupts binding of bovine 14-3-3 zeta to phospho-Bad peptide. P63103. TR-FRET 14-3-3zeta/Dy647-pBad peptide displacement, 1 h. inhibition, % at 21.7 µM. actives 0.71% (n = 220,000). AID 781;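 active = inhibition above about 70%, limit read from the data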;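 note: 0% = full 14-3-3 plus peptide FRET controls and 100% = background without 14-3-3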
Target sequence (P63103 whole entry, looked up): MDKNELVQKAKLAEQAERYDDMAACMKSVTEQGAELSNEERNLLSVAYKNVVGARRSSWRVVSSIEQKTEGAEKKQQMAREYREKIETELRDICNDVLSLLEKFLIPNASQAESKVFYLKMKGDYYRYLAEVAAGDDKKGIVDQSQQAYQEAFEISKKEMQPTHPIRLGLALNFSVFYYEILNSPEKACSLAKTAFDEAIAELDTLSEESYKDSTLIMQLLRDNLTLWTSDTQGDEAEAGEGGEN
NCF1 inh – blocks human p47phox regulatory protein of NADPH oxidases. AID 1274. inhibition, % at 24.7 µM. P14598. actives 0.53% (n = 220,000). p47phox/p22phox peptide binding, fluorescence polarization, 2 h;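 note: 0% = p47phox with labelled peptide and 100% = labelled peptide alone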
Target sequence (P14598 whole entry, looked up): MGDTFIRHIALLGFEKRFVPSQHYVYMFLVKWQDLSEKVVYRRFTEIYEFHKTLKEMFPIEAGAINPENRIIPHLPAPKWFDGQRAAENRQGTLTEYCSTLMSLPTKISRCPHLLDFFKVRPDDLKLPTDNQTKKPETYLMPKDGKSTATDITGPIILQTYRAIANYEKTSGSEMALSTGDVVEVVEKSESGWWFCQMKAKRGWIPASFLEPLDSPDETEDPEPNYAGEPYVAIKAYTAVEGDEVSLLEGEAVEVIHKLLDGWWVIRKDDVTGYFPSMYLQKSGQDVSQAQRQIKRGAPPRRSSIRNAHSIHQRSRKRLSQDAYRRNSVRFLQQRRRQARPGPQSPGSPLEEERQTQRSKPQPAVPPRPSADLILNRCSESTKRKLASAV
UBC9 SUMO inh – inhibitors of human SUMOylation (UBC9). P63279. HTRF SUMOylation assay, SAE1/SAE2 + UBC9, in vitro. inhibition, % at 35 µM. actives 0.36% (n = 290,000). AID 2006; in the data active = inhibition above about 50%, passing the limit was not always enough
eIF4E 4G PPI – blocks eIF4E binding to eIF4G. P63073+Q04637. TR-FRET eIF4E-eIF4GI(517-606) binding, 2 h. inhibition, % at 21.7 µM. actives 0.37% (n = 220,000). AID 782;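 note: 0% = full FRET control wells and 100% = background wells lacking eIF4GI fragment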
Active calls of the source: *; [ ] = remark or other dose. Hits are enriched below; roughly 1.3% of the tested compounds scored in any of these assays.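 Rule for the calls, unless noted: active = inhibition above about 30% (limit read from the data); inactive = the rest.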

Screening Cc1ccc(NS(=O)(=O)c2cc3c4c(cccc4c2)C(=O)NC3=O)cc1C returned 14-3-3 Bad PPI 3.4, NCF1 inh -54.0, UBC9 SUMO inh 1.1 and eIF4E 4G PPI -1.3.
For Cc1ccc(N2C(=O)[C@@H]3C(C(=O)C(c4ccccc4)c4ccccc4)=NN[C@@H]3C2=O)cc1 the results were 14-3-3 Bad PPI -11.2, NCF1 inh -10.8, UBC9 SUMO inh -19.7 and eIF4E 4G PPI -2.0.
CCOc1ccc(S(=O)(=O)n2nnc3ccccc32)cc1C(C)C was read as 14-3-3 Bad PPI 71.3*, NCF1 inh 5.6, UBC9 SUMO inh 0.4 and eIF4E 4G PPI -4.8.
Screening CN(C)c1ccc(NC(=O)CN2CCC(N3CCCCC3)CC2)cc1 returned 14-3-3 Bad PPI 74.9*, NCF1 inh -1.0, UBC9 SUMO inh 17.3 and eIF4E 4G PPI -5.2.
Screening COc1ccccc1-c1noc(-c2ccccc2C(=O)NCc2ccco2)n1 returned 14-3-3 Bad PPI -8.5, NCF1 inh -4.1, UBC9 SUMO inh 9.2 and eIF4E 4G PPI -11.9.
`COC(=O)c1cc(NC(=O)c2cccc(Cl)c2)c(=O)oc1/C=C/Nc1cc(C)cc(C)c1` gave 14-3-3 Bad PPI -18.3, NCF1 inh -235.8, UBC9 SUMO inh 21.5 and eIF4E 4G PPI 0.6.
For COc1ccc(NS(=O)(=O)c2cccc(N3CC(O)=C(c4ccccc4)C3=N)c2)cc1 the results were 14-3-3 Bad PPI -3.6, NCF1 inh -4.5, UBC9 SUMO inh 12.6 and eIF4E 4G PPI 1.8.
C/C(NCc1ccccc1)=C(\C#N)C(=O)NCc1ccccc1 was read as 14-3-3 Bad PPI 9.7, NCF1 inh -8.5, UBC9 SUMO inh -6.3 and eIF4E 4G PPI -4.2.
`CCN1C(=O)/C(=C\c2nc3ccccc3c(=O)n2-c2ccccc2)c2ccccc21` gave 14-3-3 Bad PPI 78.4*[fluorescence artefact?], NCF1 inh -0.5, UBC9 SUMO inh 19.2 and eIF4E 4G PPI -5.6.
Screening O=C(CC12CC3CC(CC(C3)C1)C2)Nc1c(F)cccc1F returned UBC9 SUMO inh -18.6.
For C/C(NCc1cccnc1)=C(\C#N)C(=O)NCc1ccccc1 the results were 14-3-3 Bad PPI 71.3*, NCF1 inh -12.9, UBC9 SUMO inh 25.1 and eIF4E 4G PPI 5.0.
Screening CC(C)NC(=O)COc1coc(CN2CCN(Cc3ccccc3)CC2)cc1=O returned UBC9 SUMO inh 7.7.
For CCOC(=O)c1oc2ccccc2c1COC(=O)CNC(=O)c1cccc(C)c1 the results were UBC9 SUMO inh -23.9.
Cc1nc2c(c(N3CCOCC3)n1)OCC(=O)N2 was read as 14-3-3 Bad PPI 73.7*, NCF1 inh 7.6, UBC9 SUMO inh 12.2 and eIF4E 4G PPI 2.3.
CCC(c1nnnn1CCOC)N1CCN(Cc2ccccc2OC)CC1 (configuration not stated) was read as 14-3-3 Bad PPI 87.8*, NCF1 inh -3.1, UBC9 SUMO inh 11.1 and eIF4E 4G PPI -1.6.
CCCC(C)NC(=O)CSc1nc2ccc(C)cc2[nH]1 (configuration not stated) was read as 14-3-3 Bad PPI 1.5, NCF1 inh -10.9, UBC9 SUMO inh 16.2 and eIF4E 4G PPI 0.5.
For CCOC(=O)c1c(-c2ccc(C)o2)csc1NC(=O)CN1CCN(CC)CC1 the results were 14-3-3 Bad PPI 71.0*, NCF1 inh -5.2, UBC9 SUMO inh -1.4 and eIF4E 4G PPI -2.2.
CC1CCc2c(sc3ncnc(NCCN4CCOCC4)c23)C1 (configuration not stated) was read as 14-3-3 Bad PPI -1.5, NCF1 inh -14.9, UBC9 SUMO inh -4.9 and eIF4E 4G PPI 50.5*.
Screening O=C(/C=N/O)Nc1ccc(F)cc1 returned 14-3-3 Bad PPI 16.8, NCF1 inh -12.6, UBC9 SUMO inh -3.2 and eIF4E 4G PPI 53.1*.
`COc1ccc(Cn2ccnc2SCC(=O)Nc2nnc(C)s2)cc1` gave UBC9 SUMO inh 14.8.
For Cc1cc(NC(=O)c2coc(=O)c(Br)c2)ccc1C(C)C the results were 14-3-3 Bad PPI -3.5, NCF1 inh 37.5*, UBC9 SUMO inh -14.5 and eIF4E 4G PPI 2.4.
For CN1CC=C2C(C#N)=C(N)C(C#N)(C#N)[C@H](c3ccoc3)[C@H]2C1 the results were 14-3-3 Bad PPI 11.2, NCF1 inh -4.5, UBC9 SUMO inh 87.5* and eIF4E 4G PPI -5.4.
For O=C(c1cnccn1)N1CCc2ccccc2C1 the results were 14-3-3 Bad PPI 93.3*, NCF1 inh -10.7, UBC9 SUMO inh 10.1 and eIF4E 4G PPI -1.2.
Screening O=C1OC(C(=O)NCc2ccccc2)Cc2ccccc21 (configuration not stated) returned 14-3-3 Bad PPI 73.6*, NCF1 inh -8.5, UBC9 SUMO inh 5.9 and eIF4E 4G PPI 0.1.
`COc1cccc(N(C(=O)Cn2nnc(-c3cccs3)n2)C(C(=O)NC2CCCCC2)c2ccncc2)c1` (configuration not stated) gave 14-3-3 Bad PPI 14.2, NCF1 inh 46.0*, UBC9 SUMO inh 7.8 and eIF4E 4G PPI -15.0.
Screening Cn1c(-c2ccc(F)cc2)cnc1NCc1ccc(F)cc1 returned 14-3-3 Bad PPI 80.2*, NCF1 inh -19.6, UBC9 SUMO inh 17.4 and eIF4E 4G PPI -6.6.
CCOC(=O)c1c(C)oc2c1c(CN1CCN(CCO)CC1)c(O)c1ccccc12 was read as 14-3-3 Bad PPI 38.0, NCF1 inh 37.7*, UBC9 SUMO inh 16.3 and eIF4E 4G PPI 3.8.
`C=CCn1c(NC(=O)c2ccccc2Cl)c(C#N)c2nc3ccccc3nc21` gave 14-3-3 Bad PPI 54.7, NCF1 inh -8.2 and eIF4E 4G PPI 13.8.
Cc1cccn2c(=O)c3cc(C(=O)NC4CCCCCC4)sc3nc12 was read as UBC9 SUMO inh 55.3*.
`FC(F)(F)c1cc(Oc2ccccc2)ncc1-c1nnc(-c2ccccc2Cl)o1` gave 14-3-3 Bad PPI 4.2, NCF1 inh -29.0, UBC9 SUMO inh -1.0 and eIF4E 4G PPI 4.7.
For O=C(NCc1ccc(Cl)cc1)c1ccc(CNc2c(N3CCCC3)c(=O)c2=O)cc1 the results were 14-3-3 Bad PPI -2.8, NCF1 inh -4.8, UBC9 SUMO inh 1.1 and eIF4E 4G PPI 56.6*.
`CC(=O)Nc1ccc(C(=O)Nc2cccc(-c3cnc4ccccc4n3)c2)cc1` gave 14-3-3 Bad PPI 81.4*, NCF1 inh 33.3*, UBC9 SUMO inh 20.3 and eIF4E 4G PPI 35.7*.
Screening CSc1cccc(NC(=O)CCC(=O)O)c1 returned 14-3-3 Bad PPI -13.4, NCF1 inh 70.9*, UBC9 SUMO inh 19.6 and eIF4E 4G PPI 15.7.
For O=C(Nc1ccccc1N1CCOCC1)c1ccc2nc[nH]c2c1 the results were 14-3-3 Bad PPI -7.8, NCF1 inh -6.3, UBC9 SUMO inh 6.9 and eIF4E 4G PPI -2.6.

Screening results: PubChem BioAssay, several laboratories
